Measured potencies and affinities stand elsewhere. The source made the active and inactive calls. Unless noted, the rule behind the calls is not given here.
These molecules were tested against Calcium-dependent protein kinase 1 (Plasmodium falciparum (isolate 3D7)) (UniProt P62344) (assay: PfCDPK1 kinase inhibitors, biochemical, TCAMS library (AID 1159585; cut-off not given, nearly all actives have IC50 up to about 0.98 µM;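 note: inhibitors leave more ATP so luminescence rises with inhibition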)). Settings: recombinant PfCDPK1, Kinase-Glo ATP depletion luminescence.
Chain of Calcium-dependent protein kinase 1 (Plasmodium falciparum (isolate 3D7)) (P62344 whole entry, looked up): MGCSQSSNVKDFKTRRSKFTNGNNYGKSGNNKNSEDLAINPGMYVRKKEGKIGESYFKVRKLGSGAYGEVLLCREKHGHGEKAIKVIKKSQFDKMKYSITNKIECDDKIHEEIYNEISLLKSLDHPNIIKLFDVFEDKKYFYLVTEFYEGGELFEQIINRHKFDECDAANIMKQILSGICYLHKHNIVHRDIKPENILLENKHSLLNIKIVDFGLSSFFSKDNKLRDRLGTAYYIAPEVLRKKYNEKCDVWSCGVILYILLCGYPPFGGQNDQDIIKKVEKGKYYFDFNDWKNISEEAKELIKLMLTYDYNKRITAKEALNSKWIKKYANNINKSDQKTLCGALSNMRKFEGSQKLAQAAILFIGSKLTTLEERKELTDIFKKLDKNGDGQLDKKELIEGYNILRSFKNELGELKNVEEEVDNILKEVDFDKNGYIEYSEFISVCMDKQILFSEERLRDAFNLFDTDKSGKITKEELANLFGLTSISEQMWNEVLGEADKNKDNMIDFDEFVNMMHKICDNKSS

outcome, inactive:
Nc1cc(/C=C/c2ccc(O)cc2)nc2ccccc12
Cc1cc(-c2cc(-c3ccc(OCCN(C)C)cc3)[nH]c2-c2ccc3c(c2)CC/C3=N\O)ccn1
Nc1c2c(nc3ccccc13)/C(=C/c1ccc(O)cc1)CCC2
Oc1ccc2ccccc2c1/C=N/Nc1nc(Nc2ccccc2)nc(Nc2ccccc2)n1
O=C(Nc1ccc(Oc2ccc(OC(F)(F)F)cc2)cc1)c1ccco1
Oc1ccc2ccccc2c1/C=N/Nc1nc(Nc2ccccc2)nc(N2CCOCC2)n1
N=C(N)c1ccc(/C=C/c2ccc(C(=N)N)cc2O)cc1
O=[N+]([O-])c1ccc(/C=N/O)nc1
CC[C@@H]([C@H](CC(C)C)C(=O)N[C@@H](CCCCNC(=O)OCc1ccccc1)C(=O)Nc1ccccn1)N(O)C=O
O=[N+]([O-])c1cccc(-c2nc3ccc(C4=N[C@@H]5CCCC[C@@H]5N4)cc3[nH]2)c1
COc1cc(/C=C(\C2=NC(=O)CS2)c2nc3cccnc3n2C)ccc1O
CCn1c(/C=C/c2cc(Br)ccc2O)nc2ccccc2c1=O
CCCCCC(C)C(C)c1cc(O)c2c(c1)OC(C)(C)CC2c1cc[n+]([O-])cc1 (stereo not given)
Cc1[nH]c2ccccc2c1/C=N/Nc1nc(Nc2ccccc2)nc(Nc2ccccc2)n1
CCC[C@@H]([C@H](CC(C)C)C(=O)N[C@@H](CCCN=C(N)NS(C)(=O)=O)C(=O)Nc1nccs1)N(O)C=O
CC[C@H](C)[C@H](NC(=O)[C@@H](CC1CCCCC1)[C@H](CC)N(O)C=O)C(=O)Nc1ccccn1
C/C(=N\O)C1=C(O)C(c2ccccc2)N(c2ccccc2)C1=O (stereo not given)
COc1ccc(Nc2nc(N/N=C/c3ccc(O)cc3)nc(Nc3ccc([N+](=O)[O-])cc3)n2)cc1
O=C1C=CC(=C2NC(c3ccccc3)=C(c3ccc4oc5ccc(C6=C(c7ccccc7)NC(=C7C=CC(=O)C=C7)N6)cc5c4c3)N2)C=C1
C=CC[C@@H](C[C@H](O)[C@H](Cc1ccccc1)NC(=O)c1ccc(-c2cccnn2)cc1)C(=O)NC1CCCCC1
COc1cc(-c2nc(-c3ccc4c(c3)CC/C4=N\O)c(-c3ccncc3)[nH]2)ccc1OCCN1CCN(C)CC1
CCOc1cc(/C=N/Nc2nc(C)cc(-n3nc(C)cc3C)n2)ccc1O
COc1ccc2nc(C)cc(N/N=C/c3cc(C)ccc3O)c2c1
Cc1cccc2[nH]c(-c3cccc(-c4ccc(NC(=O)Cc5ccc[n+]([O-])c5)cc4)c3)nc12
COc1ccc2nc(/N=C(\N)NC(=O)Nc3ccccc3)nc(C)c2c1
COc1ccc(C2=[N+]([O-])c3ccccc3C2=O)cc1
CN(C)c1cc(N/N=C/c2cc(Cl)ccc2O)nc(N(C)C)n1
Oc1cccc(-c2nc(-c3cccc(I)c3)c(-c3ccc(-c4[nH]c(-c5cccc(O)c5)nc4-c4cccc(I)c4)cc3)[nH]2)c1
CCN(CC)CCCN=c1ccn(O)c2cc3ccccc3cc12
O=[N+]([O-])c1ccc(Nc2nc(N/N=C/c3cc(Cl)cc(Cl)c3O)nc(Nc3ccccc3)n2)cc1
O=C(N/C=N/c1cc([N+](=O)[O-])c(-c2cccnc2)n1-c1ccc(O)cc1)c1ccccc1
C[C@@H]([C@H](CCCc1ccc(Cl)cc1)C(=O)N[C@H](C(=O)Nc1cccnc1)C(C)(C)C)N(O)C=O
CCC[C@H](C(=O)NCCc1cccc(OC)c1)N1C(=O)c2c(ccc(OC)c2OC)C1C(=O)Nc1c(C)cccc1C (stereo not given in full)
CC(C)C[C@H](C(=O)N[C@H](C(=O)Nc1nccs1)C(C)(C)C)[C@H](CCC(F)(F)F)N(O)C=O
CCCCCC(C)C(C)c1cc(O)c2c(c1)OC(C)(C)C/C2=C\c1ccncc1 (stereo not given)
CN(C)C(=S)N/N=C/c1cccc(O)c1O
CO[C@H](C)[C@H](NC(=O)[C@@H](CC(C)C)[C@H](CCC(F)(F)F)N(O)C=O)C(=O)Nc1nccs1
Oc1c(/C=N/n2cnnc2)sc2ccccc12
COc1cc(-c2nc(-c3ccc4c(c3)CC/C4=N\O)c(-c3ccncc3)[nH]2)ccc1OCCN1CCCCC1
CCOc1cc(/C=C/c2nc3ccccc3c(=O)[nH]2)cc(Cl)c1O

The molecules below were run against Plasmodium falciparum protein kinase 6 (PK6, PF3D7_1337100) (UniProt Q8IDW1) (assay: PfPK6 kinase inhibitors, biochemical, TCAMS library (AID 1159586)). Settings: recombinant PfPK6, Kinase-Glo ATP depletion luminescence.
Chain of Plasmodium falciparum protein kinase 6 (PK6, PF3D7_1337100) (Q8IDW1 1-305): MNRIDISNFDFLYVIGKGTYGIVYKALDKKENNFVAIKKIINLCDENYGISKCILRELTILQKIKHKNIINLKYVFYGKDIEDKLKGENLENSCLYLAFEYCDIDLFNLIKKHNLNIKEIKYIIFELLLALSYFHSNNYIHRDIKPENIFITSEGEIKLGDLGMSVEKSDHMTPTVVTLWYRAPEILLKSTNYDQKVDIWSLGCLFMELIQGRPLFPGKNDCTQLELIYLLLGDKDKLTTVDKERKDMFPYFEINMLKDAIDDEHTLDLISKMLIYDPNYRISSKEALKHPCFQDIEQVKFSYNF

outcome, inactive:
Nc1cc(/C=C/c2ccc(O)cc2)nc2ccccc12
Cc1cc(-c2cc(-c3ccc(OCCN(C)C)cc3)[nH]c2-c2ccc3c(c2)CC/C3=N\O)ccn1
Nc1c2c(nc3ccccc13)/C(=C/c1ccc(O)cc1)CCC2
Oc1ccc2ccccc2c1/C=N/Nc1nc(Nc2ccccc2)nc(Nc2ccccc2)n1
O=C(Nc1ccc(Oc2ccc(OC(F)(F)F)cc2)cc1)c1ccco1
Oc1ccc2ccccc2c1/C=N/Nc1nc(Nc2ccccc2)nc(N2CCOCC2)n1
N=C(N)c1ccc(/C=C/c2ccc(C(=N)N)cc2O)cc1
O=[N+]([O-])c1ccc(/C=N/O)nc1
CC[C@@H]([C@H](CC(C)C)C(=O)N[C@@H](CCCCNC(=O)OCc1ccccc1)C(=O)Nc1ccccn1)N(O)C=O
O=[N+]([O-])c1cccc(-c2nc3ccc(C4=N[C@@H]5CCCC[C@@H]5N4)cc3[nH]2)c1
COc1cc(/C=C(\C2=NC(=O)CS2)c2nc3cccnc3n2C)ccc1O
CCn1c(/C=C/c2cc(Br)ccc2O)nc2ccccc2c1=O
CCCCCC(C)C(C)c1cc(O)c2c(c1)OC(C)(C)CC2c1cc[n+]([O-])cc1 (stereo not given)
Cc1[nH]c2ccccc2c1/C=N/Nc1nc(Nc2ccccc2)nc(Nc2ccccc2)n1
CCC[C@@H]([C@H](CC(C)C)C(=O)N[C@@H](CCCN=C(N)NS(C)(=O)=O)C(=O)Nc1nccs1)N(O)C=O
CC[C@H](C)[C@H](NC(=O)[C@@H](CC1CCCCC1)[C@H](CC)N(O)C=O)C(=O)Nc1ccccn1
C/C(=N\O)C1=C(O)C(c2ccccc2)N(c2ccccc2)C1=O (stereo not given)
COc1ccc(Nc2nc(N/N=C/c3ccc(O)cc3)nc(Nc3ccc([N+](=O)[O-])cc3)n2)cc1
O=C1C=CC(=C2NC(c3ccccc3)=C(c3ccc4oc5ccc(C6=C(c7ccccc7)NC(=C7C=CC(=O)C=C7)N6)cc5c4c3)N2)C=C1
C=CC[C@@H](C[C@H](O)[C@H](Cc1ccccc1)NC(=O)c1ccc(-c2cccnn2)cc1)C(=O)NC1CCCCC1
COc1cc(-c2nc(-c3ccc4c(c3)CC/C4=N\O)c(-c3ccncc3)[nH]2)ccc1OCCN1CCN(C)CC1
CCOc1cc(/C=N/Nc2nc(C)cc(-n3nc(C)cc3C)n2)ccc1O
COc1ccc2nc(C)cc(N/N=C/c3cc(C)ccc3O)c2c1
Cc1cccc2[nH]c(-c3cccc(-c4ccc(NC(=O)Cc5ccc[n+]([O-])c5)cc4)c3)nc12
COc1ccc2nc(/N=C(\N)NC(=O)Nc3ccccc3)nc(C)c2c1
COc1ccc(C2=[N+]([O-])c3ccccc3C2=O)cc1
CN(C)c1cc(N/N=C/c2cc(Cl)ccc2O)nc(N(C)C)n1
Oc1cccc(-c2nc(-c3cccc(I)c3)c(-c3ccc(-c4[nH]c(-c5cccc(O)c5)nc4-c4cccc(I)c4)cc3)[nH]2)c1
CCN(CC)CCCN=c1ccn(O)c2cc3ccccc3cc12
O=[N+]([O-])c1ccc(Nc2nc(N/N=C/c3cc(Cl)cc(Cl)c3O)nc(Nc3ccccc3)n2)cc1
O=C(N/C=N/c1cc([N+](=O)[O-])c(-c2cccnc2)n1-c1ccc(O)cc1)c1ccccc1
C[C@@H]([C@H](CCCc1ccc(Cl)cc1)C(=O)N[C@H](C(=O)Nc1cccnc1)C(C)(C)C)N(O)C=O
CCC[C@H](C(=O)NCCc1cccc(OC)c1)N1C(=O)c2c(ccc(OC)c2OC)C1C(=O)Nc1c(C)cccc1C (stereo not given in full)
CC(C)C[C@H](C(=O)N[C@H](C(=O)Nc1nccs1)C(C)(C)C)[C@H](CCC(F)(F)F)N(O)C=O
CCCCCC(C)C(C)c1cc(O)c2c(c1)OC(C)(C)C/C2=C\c1ccncc1 (stereo not given)
CN(C)C(=S)N/N=C/c1cccc(O)c1O
CO[C@H](C)[C@H](NC(=O)[C@@H](CC(C)C)[C@H](CCC(F)(F)F)N(O)C=O)C(=O)Nc1nccs1
Oc1c(/C=N/n2cnnc2)sc2ccccc12
COc1cc(-c2nc(-c3ccc4c(c3)CC/C4=N\O)c(-c3ccncc3)[nH]2)ccc1OCCN1CCCCC1
CCOc1cc(/C=C/c2nc3ccccc3c(=O)[nH]2)cc(Cl)c1O

— PubChem BioAssay
